In PubChem BioAssay AID1159580 (chemical genetic matrix, 2015):
“And” between values parts separate entries of the source, which are not always exact repeats. Equal values may be shown once. In all, about 5,500 compounds went through this assay and about 2,000 (36%) were called active. Roughly 18% stayed inconclusive and do not appear here. Cut-off read from the data, not from the text of the source: active = normalized growth mostly below about 0.91 (no sharp cut-off); inconclusive = no clear call, values can overlap the other calls; inactive = mostly above about 0.92. The list shows a part of the results.

Experiment: chemical genetic growth profiling, strain panel (AID 1159580);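 note: tested at 20 µM; growth read once vehicle control cultures reached saturation at 30 °C; 1 = growth at the plate median or of vehicle wells; lower values mean less growth of the strain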
Conditions: S. cerevisiae deletion strains, growth OD

Measured: normalized growth

CC(=O)Oc1cc(OC(C)=O)c2c(c1)O[C@H](c1ccc(OC(C)=O)c(OC(C)=O)c1)[C@@H](OC(C)=O)C2
inactive: locus YAL013W, strain DEP1, stronger effect = lower value 1 | locus YAL021C, strain ccr4, stronger effect = lower value 1 | locus YAL026C, strain drs2, stronger effect = lower value 0.995 | locus YAL030W, strain snc1, stronger effect = lower value 1 | locus YBL061C, strain skt5, stronger effect = lower value 1 | locus YBR009C, strain hhf1, stronger effect = lower value 1.02 | locus YBR021W, strain FUR4, stronger effect = lower value 0.975 | locus YBR023C, strain chs3, stronger effect = lower value 1 | locus YBR171W, strain sec66, stronger effect = lower value 1 | locus YBR229C, strain ROT2, stronger effect = lower value 0.992 | locus YBR231C, strain swc5, stronger effect = lower value 0.99 | locus YBR279W, strain paf1, stronger effect = lower value 1 | locus YCL011C, strain gbp2, stronger effect = lower value 1 | locus YCL016C, strain dcc1, stronger effect = lower value 1 | locus YCL029C, strain bik1, stronger effect = lower value 0.965 | locus YCL061C, strain MRC1, stronger effect = lower value 0.994 | locus YCL069W, strain vba3, stronger effect = lower value 1 | locus YCR088W, strain abp1, stronger effect = lower value 1 | locus YDL005C, strain med2, stronger effect = lower value 1 | locus YDL035C, strain GPR1, stronger effect = lower value 0.995 | locus YDL040C, strain nat1, stronger effect = lower value 1 | locus YDL074C, strain BRE1, stronger effect = lower value 0.99 | locus YDL101C, strain DUN1, stronger effect = lower value 0.994 | locus YDL134C, strain PPH21, stronger effect = lower value 1.04 | locus YDL185W, strain tfp1, stronger effect = lower value 0.972 | locus YDL192W, strain arf1, stronger effect = lower value 0.98 | locus YDR001C, strain nth1, stronger effect = lower value 1 | locus YDR069C, strain doa4, stronger effect = lower value 0.994 | locus YDR101C, strain arx1, stronger effect = lower value 0.961 | locus YDR137W, strain rgp1, stronger effect = lower value 1.02 | locus YDR159W, strain sac3, stronger effect = lower value 0.999 | locus YDR162C, strain NBP2, stronger effect = lower value 0.997 | locus YDR195W, strain ref2 0.966 | locus YDR297W, strain sur2, stronger effect = lower value 1.01 | locus YDR318W, strain mcm21, stronger effect = lower value 1.01 | locus YDR334W, strain swr1, stronger effect = lower value 1 | locus YDR335W, strain msn5, stronger effect = lower value 0.997 | locus YDR388W, stronger effect = lower value 0.978 | locus YDR392W, strain spt3, stronger effect = lower value 0.927 | locus YDR502C, strain sam2, stronger effect = lower value 0.984 | locus YEL003W, strain gim4, stronger effect = lower value 1 | locus YEL037C, strain rad23, stronger effect = lower value 1 | locus YEL061C, strain CIN8 (second series), stronger effect = lower value 0.998 | locus YEL061C, strain CIN8, stronger effect = lower value 1 | locus YER015W, strain faa2, stronger effect = lower value 0.995 | locus YER016W, strain bim1, stronger effect = lower value 0.999 | locus YER110C, stronger effect = lower value 0.97 | locus YER111C, strain swi4, stronger effect = lower value 1 | locus YER155C, strain BEM2 (second series), stronger effect = lower value 1 | locus YER155C, strain BEM2, stronger effect = lower value 1 | locus YER167W, strain BCK2, stronger effect = lower value 1 | locus YFR010W, strain ubp6, stronger effect = lower value 1 | locus YGL078C, strain dbp3, stronger effect = lower value 0.979 | locus YGL086W, strain mad1, stronger effect = lower value 0.955 | locus YGL167C, strain pmr1, stronger effect = lower value 1 | locus YGL173C, strain kem1, stronger effect = lower value 1.01 | locus YGL227W, strain vid30, stronger effect = lower value 0.993 | locus YGL240W, strain doc1, stronger effect = lower value 1 | locus YGL248W, strain PDE1, stronger effect = lower value 0.993 | locus YGL253W, strain hxk2, stronger effect = lower value 0.997 | locus YGR078C, strain PAC10, stronger effect = lower value 0.991 | locus YGR135W, strain pre9, stronger effect = lower value 0.992 | locus YGR229C, strain SMI1, stronger effect = lower value 0.992 | locus YGR252W, strain gcn5, stronger effect = lower value 1.1 | locus YHR013C, strain ard1, stronger effect = lower value 0.967 | locus YHR027C, strain rpn1, stronger effect = lower value 1 | locus YHR030C, strain SLT2, stronger effect = lower value 0.998 and 0.994 | locus YHR079C, strain IRE1 (second series), stronger effect = lower value 0.98 | locus YHR079C, strain IRE1, stronger effect = lower value 0.98 | locus YHR094C, strain hxt1, stronger effect = lower value 0.985 | locus YHR129C, strain ARP1, stronger effect = lower value 1 | locus YHR142W, strain chs7, stronger effect = lower value 1.02 | locus YHR200W, strain rpn10, stronger effect = lower value 0.982 | locus YIL066C, strain RNR3, stronger effect = lower value 0.978 | locus YIL073C, strain SPO22, stronger effect = lower value 1.01 | locus YIL125W, strain kgd1, stronger effect = lower value 0.975 | locus YIR030C, strain dcg1, stronger effect = lower value 0.982 | locus YJL092W, strain hpr5, stronger effect = lower value 0.997 | locus YJL095W, strain BCK1 (second series), stronger effect = lower value 1 | locus YJL095W, strain BCK1, stronger effect = lower value 1.02 and 0.979 | locus YJL115W, strain asf1, stronger effect = lower value 0.99 | locus YJL129C, strain trk1, stronger effect = lower value 0.995 | locus YJL134W, strain LCB3, stronger effect = lower value 0.997 | locus YJL154C, strain vps35, stronger effect = lower value 0.997 | locus YJL164C, strain tpk1, stronger effect = lower value 1 | locus YJL166W, strain qcr8, stronger effect = lower value 1.01 | locus YJL168C, strain set2, stronger effect = lower value 0.981 | locus YJL187C, strain SWE1 (second series), stronger effect = lower value 0.985 | locus YJL187C, strain SWE1, stronger effect = lower value 1 | locus YJR043C, strain POL32, stronger effect = lower value 1.01
